# From PubChem BioAssay AID2685 (National Center for Advancing Translational Sciences (NCATS), 2010)
# Screen size: about 320,000 compounds; about 2,100 (0.66%) were called active. Roughly 53% stayed inconclusive and do not appear here. Calls come from the whole dose curve; as a rule, active = well fitted inhibition curve with a large enough effect in the signal ratio, with a control signal flat (not every such curve was filed as active); inconclusive = small, poorly fitted or top-dose-only effect, or effect the other way, or a change in a side signal; inactive = flat fitted curve, though single readings scatter; the % refers to the signal ratio. The list comes from a sample in which actives are over-represented; it also holds similar structures and randomly drawn compounds.
# Assay: qHTS Assay for Lipid Storage Modulators in Drosophila S3 Cells;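 for cell number change: cells counted by Cell Tracker Red CMTPX staining in the red channel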; for lipid storage change, negative = inhibition: % is set by controls: 0 for no effect and ±100 for the full control effect
# Settings: BODIPY lipid droplet fluorescence, 18-24 h, cells fed with added oleic acid; cell number change: measured here: cell count max response; series mostly up to 46.1 µM
# Method in brief: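 Laser-scanning cytometry quantifies lipid droplet accumulation (500–530 nm total intensity; droplet/cell object ratio) in oleic acid-fed (400 uM added) Drosophila S3 cells treated with a concentration series. 20 uM Triacsin C defined 100% inhibition.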
# Potency is the fitted concentration of half-maximal effect.
SMILES,Potency,cell number change,"lipid storage change, negative = inhibition"
Cc1ccc(NC(=O)CSc2nnc(N)s2)cc1S(=O)(=O)N1CCCCC1,inactive,-23.8%,
CCN(CC)S(=O)(=O)c1ccc(N2CCOCC2)c(NS(=O)(=O)c2ccc(OC)cc2)c1,20.6 µM (active),-20.4%,
COC(=O)c1cccc(NC(=O)C(C)(C)C)c1,inactive,-0.276%,
Cc1ccccc1NS(=O)(=O)c1ccc(C(=O)N2CCCCCC2)cc1,inactive,4.54%,
CCc1nc2ccccc2n1CCC(=O)O,inactive,-14.7%,
COc1ccc(NC(=O)C2C3C=CC4(O3)C2C(=O)N(CCN2CCCCC2C)C4C(=O)NC2CCCC(C)C2C)cc1 (stereo not given),inactive,-11.9%,
Cc1ccccc1NC(=O)c1sc(Cl)nc1C,inactive,,
Nc1cc(C(=O)O)c(Oc2ccc(Cl)cc2Cl)cc1C(=O)O,inactive,-11.5%,
COc1cccc(CN2CCNC(=O)C2CC(=O)NCc2cn3cccc(C)c3n2)c1OC (stereo not given),inactive,-8.41%,
CCOC(=O)[C@H]1[C@H]2COc3cc(OC)ccc3[C@@H]2N2C(=O)c3cc(OC)ccc3NC(=O)[C@@]12C,inactive,-12.2%,
Cn1c(CCNC(=O)c2ccc(Cl)cc2)n[nH]c1=S,inactive,-13.4%,
COc1ccccc1CNCC(c1ccccc1)c1ccccc1,1.46 µM (active),-20%,
Cc1ccc(-n2c(C)cc(C(=O)COc3c(CO)cc(F)cc3CO)c2C)cc1C,8.2 µM (active),4.17%,
CC(C)N1CCc2c(sc(NC(=O)c3ccc(S(=O)(=O)N(C)CC4CCCO4)cc3)c2C(N)=O)C1 (stereo not given),7.31 µM (active),-19.4%,
Cc1oc(/N=C/c2ccccc2O)c(C#N)c1C,inactive,-11.3%,
O=C(C[n+]1ccccc1)N/N=C/c1cccc(Cl)c1Cl,inactive,4.15%,
CC(=O)c1ccc(OC(C)C)c(CN2CCCCC2)c1,inactive,-4.17%,
CNc1nc(N)nc(-c2cc(Cl)ccc2OC)n1,inactive,-0.358%,
CCn1cc(C2CC(=O)NC2=O)c2ccccc21 (stereo not given),inactive,,
Cc1csc(NC(=O)c2cccc(Cn3nc(C)c(Br)c3C)c2)n1,inactive,-7.75%,
O=S(=O)(Nc1ccc(OC(F)F)cc1)c1ccc(-c2ccon2)s1,inactive,-0.692%,
CCOc1cc(C(c2c(C)[nH][nH]c2=O)c2c(C)[nH][nH]c2=O)ccc1OS(=O)(=O)c1ccccc1,29.1 µM (active),-2.58%,
CC(C)N(C)CCOC(=O)c1ccc2c(c1)OCCO2,inactive,-0.0823%,
C/C(=N/NC(=O)c1ccc2nc[nH]c2c1)c1cccs1,inactive,9.11%,

SMILES,Potency,cell number change,"lipid storage change, negative = inhibition"
c1ccc(-n2nnnc2CN2CCOCC2)cc1,inactive,-7%,
O=C(NC1CCSC1=O)c1ccc(Cl)cc1 (stereo not given),inactive,12%,
CC(C)N1C(=O)N(c2ccccc2)C(C)(O)CC1(C)C (stereo not given),inactive,,
Cc1ccc2c(CC(=O)OCc3cc(=O)n4c(n3)sc3ccccc34)coc2c1,inactive,-0.183%,
COc1ccc2nc(NC(=S)NC(=O)c3ccco3)sc2c1,inactive,10%,
c1ccc(CCNCC2COc3ccccc3O2)cc1 (stereo not given),inactive,16.7%,
CCc1cc(C(=O)Nc2nc(-c3ccccn3)cs2)sc1C,5.17 µM (active),3.52%,
CCOCc1[nH]c(=S)[nH]c(=O)c1Cc1ccc(OCC)cc1,inactive,9.42%,
COCC(=O)Nc1ccc(S(=O)(=O)Nc2cc(C)nc(C)n2)cc1,32.6 µM (active),-33.4%,
CC(Sc1nccn1C)C(=O)Nc1ccc(C(N)=O)cc1 (stereo not given),,24.6%,-16.1% [at 0.0737 µM] (inactive)
Cc1ccc(/C(O)=C2/C(=O)C(=O)N(CCN3CCOCC3)C2c2ccccn2)cc1 (stereo not given),29.1 µM (active),,
COc1ccc(OC)c(-c2csc(NC(=O)C3CSC4(C)CCC(=O)N34)n2)c1 (stereo not given),inactive,,
COc1ccccc1NC(=O)CN1CCOCC1,inactive,25.4%,
CN(C)S(=O)(=O)c1ccc2c(c1)/C(=C/c1cc3c([nH]1)CCCC3)C(=O)N2,5.17 µM (active),2.43%,
O=C(NCC1CCCO1)C(=O)N/N=C\c1ccc2c(c1)OCO2 (stereo not given),inactive,-7.51%,
Cc1ccc(S(=O)(=O)Nc2ccc(-c3ccc4nncn4n3)cc2)cc1,inactive,-22.1%,
Cc1n[nH]c(=S)n1-c1ccccc1,inactive,8.27%,
CCCNC(=O)Cn1cnc2sc(C(=O)N3CCCC(C(=O)OCC)C3)c(C)c2c1=O (stereo not given),inactive,-16.1%,
O=C(CCCCCn1c(=S)[nH]c2ccc(N3CCOCC3)cc2c1=O)NCCc1ccccc1,inactive,-6.4%,
O=C(c1ccc(CS(=O)c2ccccc2Cl)o1)N1CCCCCC1 (stereo not given),inactive,-21.2%,
COc1ccc(/C=C/c2c([N+](=O)[O-])c(=O)n(C)c(=O)n2C)cc1,inactive,-2.6%,
O=C(CN1C(=O)/C(=C\c2cccc(Cl)c2)Oc2ccccc21)N1CCN(c2ccccn2)CC1,inactive,,
COc1ccc(OC)c(S(=O)(=O)Nc2ccc3oc(C)c(C(C)=O)c3c2)c1,inactive,-9.21%,
COC(=O)c1ccc(COC(=O)c2cnccn2)cc1,inactive,9.29%,
